The values that follow come from PubChem BioAssay (EPA / NIEHS).

SMILES strings stand for the structures. Inconclusive results are not listed. Where a structure was tested more than once in an assay, its records may differ in their call. Activity calls are given as the source filed them. The calls were made as follows, unless noted: active = hit-call score of the fitted dose curve at least 0.9, where 1 is the maximum; inactive = score below 0.9.

The target of assay [1] is human Retinoid X Receptor beta (RXRb), RXRB (gene 6257) (UniProt P28702). The experiment in a line: ATG_RXRb_TRANS: Attagene TRANS-FACTORIAL HepG2 Assay for human Retinoid X Receptor beta (RXRb) (AID 2283013; active = hit-call score of the fitted dose curve at least 0.9, where 1 is the maximum). In outline: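 HepG2 cells transiently transfected with multiplexed reporter units driven by GAL4-UAS and exogenous chimeric NR-Gal4 proteins; treated 24 h. Reporter mRNA measured by RT-PCR, 6-FAM labelling and capillary electrophoresis; gain-of-signal fitted versus DMSO baseline.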
Sequence of human Retinoid X Receptor beta (RXRb), RXRB (gene 6257) (P28702 whole entry, looked up, the tested form may be a part): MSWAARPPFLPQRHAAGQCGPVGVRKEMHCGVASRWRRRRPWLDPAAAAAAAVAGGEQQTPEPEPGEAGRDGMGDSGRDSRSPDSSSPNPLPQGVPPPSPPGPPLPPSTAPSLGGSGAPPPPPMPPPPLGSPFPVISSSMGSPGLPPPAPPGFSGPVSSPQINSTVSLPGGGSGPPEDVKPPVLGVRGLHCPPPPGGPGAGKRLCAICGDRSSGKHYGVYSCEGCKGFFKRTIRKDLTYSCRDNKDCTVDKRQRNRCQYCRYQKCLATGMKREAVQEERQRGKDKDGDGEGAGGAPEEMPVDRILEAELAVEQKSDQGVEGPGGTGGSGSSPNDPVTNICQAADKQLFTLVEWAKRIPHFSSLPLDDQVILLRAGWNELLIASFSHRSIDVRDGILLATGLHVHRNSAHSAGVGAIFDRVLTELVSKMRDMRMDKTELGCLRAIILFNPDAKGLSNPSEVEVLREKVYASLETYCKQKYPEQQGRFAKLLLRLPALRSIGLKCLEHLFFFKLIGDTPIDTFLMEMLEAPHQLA

Assay [2] has as its target human Thyroid Receptor alpha (THRa1), THRA (gene 7067) (UniProt P10827). In words: ATG_THRa1_TRANS: Attagene TRANS-FACTORIAL HepG2 Assay for human Thyroid Receptor alpha (THRa1) (AID 2283014; active = hit-call score of the fitted dose curve at least 0.9, where 1 is the maximum). In short, it runs like this: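 Transcripts from GAL4-UAS-driven reporters, measured after 24 h compound exposure by RT-PCR plus capillary electrophoresis of 6-FAM-labeled fragments, were fitted for gain of signal relative to DMSO. Cells: transiently transfected HepG2 expressing NR-Gal4 chimeras.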

Read-out in assay [3]: E-selectin (Homo sapiens) (UniProt P16581)
In words: BSK_3C_Eselectin: BioMAP Diversity Plus: 3C Assay for Eselectin Biomarker Activity (AID 2283015).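 As to outcome: cell surface E-selectin protein quantified by ELISA 24 h after dosing.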 The conditions noted are these: primary human endothelial cells (HUVEC); actives raise or lower the signal. In short, it runs like this: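 E-selectin ELISA readout, fitted bidirectionally relative to DMSO, taken 24 h post-dosing in HUVEC cultures of the 3C system. Overt cytotoxicity tracked with sulforhodamine B staining of parallel wells.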

Read-out in assay [4]: Interleukin-1 alpha (IL1a), IL1A (gene 3552)
In words: BSK_BE3C_IL1a: BioMAP Diversity Plus: BE3C Assay for Interleukin-1 alpha (IL1a) Biomarker Activity (AID 2283016). Particulars: primary human bronchial epithelial cells; actives raise or lower the signal. In short, it runs like this: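 Human primary bronchial epithelial cells (BE3C system) were dosed with compound and IL-1a measured by ELISA 24 h later. Activity was fitted bidirectionally against DMSO baseline; cytotoxicity was tracked in parallel cultures by SRB total-protein staining.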

Read-out in assay [5]: Monocyte Chemoattractant Protein-1 (MCP1), CCL2 (gene 6347)
The experiment in a line: BSK_3C_MCP1: BioMAP Diversity Plus: 3C Assay for Monocyte Chemoattractant Protein-1 (MCP1) Biomarker Activity (AID 2283017). The conditions noted are these: primary human endothelial cells (HUVEC); actives raise or lower the signal. In short, it runs like this:
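MCP-1 was measured by ELISA 24 h after dosing in primary HUVEC 3C cultures and fitted in both directions relative to DMSO; cytotoxicity was checked by SRB total-protein staining in parallel wells.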

Read-out in assay [6]: Monocyte Chemoattractant Protein-1 (MCP1), CCL2 (gene 6347)
The experiment in a line: BSK_4H_MCP1: BioMAP Diversity Plus: 4H Assay for Monocyte Chemoattractant Protein-1 (MCP1) Biomarker Activity (AID 2283018). Particulars: primary human endothelial cells (HUVEC); actives raise or lower the signal. In short, it runs like this: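 Human umbilical vein endothelial cells (4H system) dosed with chemical; MCP-1 measured by ELISA 24 h after dosing. Bidirectional curve fitting against DMSO negative control as baseline; parallel SRB total-protein staining tracks overt cytotoxicity.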

Read-out in assay [7]: Human Leukocyte Antigen - DR isotype (HLADR), HLA-DRA (gene 3122)
In words: BSK_3C_HLADR: BioMAP Diversity Plus: 3C Assay for Human Leukocyte Antigen - DR isotype (HLADR) Biomarker Activity (AID 2283019).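 As to outcome: ELISA of cell-surface HLA-DR on HUVEC 24 h after dosing.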 Particulars: primary human endothelial cells (HUVEC); actives raise or lower the signal. In short, it runs like this: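 Bidirectional fitting against DMSO was applied to the HLA-DR ELISA signal from human umbilical vein endothelial cells, 24 h post-dose. Cytotoxicity came from parallel SRB total-protein staining; 3C proliferation was counted by SRB at 48 h.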

Read-out in assay [8]: Interleukin-8 (IL8), CXCL8 (gene 3576)
In words: BSK_3C_IL8: BioMAP Diversity Plus: 3C Assay for Interleukin-8 (IL8) Biomarker Activity (AID 2283020). The conditions noted are these: primary human endothelial cells (HUVEC); actives raise or lower the signal. In short, it runs like this: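 Primary human umbilical vein endothelial cells (3C system) were exposed to test chemical for 24 h, then IL-8 was quantified by ELISA. Responses were fitted bidirectionally against DMSO vehicle as baseline.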

Read-out in assay [9]: Monokine induced gamma interferon (MIG), CXCL9 (gene 4283)
The experiment in a line: BSK_3C_MIG: BioMAP Diversity Plus: 3C Assay for Monokine induced gamma interferon (MIG) Biomarker Activity (AID 2283021). The conditions noted are these: primary human endothelial cells (HUVEC); actives raise or lower the signal. In short, it runs like this: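 Primary human umbilical vein endothelial cells in the 3C system were exposed to chemical for 24 h, after which MIG was quantified by ELISA. Activity was fitted bidirectionally against DMSO as negative control and baseline.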

A short description of assay [10]: BSK_3C_SRB: Viability Assessment in the BioMAP Diversity Plus: 3C Assay (AID 2283023).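 Also: fitted both ways against DMSO so a hit may be signal rise or drop.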 Particulars: primary human endothelial cells (HUVEC). In outline: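 Cytotoxicity readout in parallel HUVEC 3C cultures: after 24 h compound exposure, cells fixed with 10% TCA, stained with 0.1% SRB and read at 560 nm. Gain or loss relative to DMSO fitted.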
Read-out in assay [11]: Matrix Metallopeptidase 1 (MMP1), MMP1 (gene 4312)
In words: BSK_BE3C_MMP1: BioMAP Diversity Plus: BE3C Assay for Matrix Metallopeptidase 1 (MMP1) Biomarker Activity (AID 2283024). Particulars: primary human bronchial epithelial cells; actives raise or lower the signal. In outline:
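Primary human bronchial epithelial cells were dosed with test chemicals, and MMP1 levels were measured by ELISA 24 h later. Data were fitted bidirectionally against DMSO as the negative control and activity baseline.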

A short description of assay [12]: BSK_3C_Vis: BioMAP Diversity Plus: 3C Assay for Morphology Visualization (AID 2283025).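 Also: fitted both ways so gain or loss versus DMSO counts.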 Particulars: primary human endothelial cells (HUVEC). In short, it runs like this: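 Human umbilical vein endothelial cells in the 3C system were imaged by light microscopy 24 h after chemical dosing to record cell morphology. Activity was fitted bidirectionally against DMSO as negative control and baseline; the endpoint serves as a background control.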

Read-out in assay [13]: Pselectin, SELP (gene 6403)
In words: BSK_4H_Pselectin: BioMAP Diversity Plus: 4H Assay for Pselectin Biomarker Activity (AID 2283026). The conditions noted are these: primary human endothelial cells (HUVEC); actives raise or lower the signal. In short, it runs like this: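 Primary human umbilical vein endothelial cells were exposed to test chemical for 24 h, then cell-surface P-selectin was quantified by ELISA. Activity was fitted bidirectionally against DMSO as negative control and baseline.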

Assay [14] can be described thus: BSK_4H_SRB: Viability Assessment in the BioMAP Diversity Plus: 4H Assay (AID 2283027).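 Also: cells exposed to compound for 24 h before staining.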 The conditions noted are these: primary human endothelial cells (HUVEC). In short, it runs like this: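 Absorbance at 560 nm of SRB-stained total protein served as the viability read-out in confluent primary human umbilical vein endothelium 24 h after chemical treatment. Curves were fitted bidirectionally against DMSO as negative control.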

The nature of assay [15]: BSK_BE3C_SRB: Viability Assessment in the BioMAP Diversity Plus: BE3C Assay (AID 2283028).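 As to AC50: fitted both ways so AC50 may mark signal gain or loss versus DMSO.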 Particulars: primary human bronchial epithelial cells. In short, it runs like this: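 Cytotoxicity read-out: SRB (0.1%) staining of TCA-fixed (10%) human lung bronchial epithelial cells, absorbance 560 nm, 24 h post-dosing. Curves fitted both directions relative to DMSO.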
Read-out in assay [16]: Thrombomodulin, THBD (gene 7056)
The experiment in a line: BSK_3C_Thrombomodulin: BioMAP Diversity Plus: 3C Assay for Thrombomodulin Biomarker Activity (AID 2283029). Particulars: primary human endothelial cells (HUVEC); actives raise or lower the signal. In short, it runs like this: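 Primary human umbilical vein endothelial cells (3C system) were exposed to chemical for 24 h, then thrombomodulin levels were measured by ELISA. Activity was fitted bidirectionally against the DMSO negative control as baseline.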

Read-out in assay [17]: Urokinase-type plasminogen activator receptor (uPAR), PLAUR (gene 5329)
The experiment in a line: BSK_4H_uPAR: BioMAP Diversity Plus: 4H Assay for Urokinase-type plasminogen activator receptor (uPAR) Biomarker Activity (AID 2283030). The conditions noted are these: primary human endothelial cells (HUVEC); actives raise or lower the signal. In short, it runs like this: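 uPAR level read by ELISA on HUVEC cultures (BioMAP 4H) 24 h post-dosing, analyzed for gain or loss relative to DMSO. Parallel SRB staining assessed overt cytotoxicity.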

Read-out in assay [18]: Vascular endothelial growth factor receptor 2 (Homo sapiens) (UniProt P35968)
In words: BSK_4H_VEGFRII: BioMAP Diversity Plus: 4H Assay for Vascular endothelial growth factor receptor 2 (VEGFR2) Biomarker Activity (AID 2283031). Particulars: primary human endothelial cells (HUVEC); actives raise or lower the signal. In short, it runs like this: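 Measured by ELISA after 24 h of compound treatment: VEGFR2 on primary human umbilical vein endothelial cells, fitted in both directions relative to DMSO. Parallel cultures received SRB staining (560 nm) for overt cytotoxicity.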

Read-out in assay [19]: Human Leukocyte Antigen - DR isotype (HLADR), HLA-DRA (gene 3122)
In words: BSK_BE3C_HLADR: BioMAP Diversity Plus: BE3C Assay for Human Leukocyte Antigen - DR isotype (HLADR) Biomarker Activity (AID 2283032). The conditions noted are these: primary human bronchial epithelial cells; actives raise or lower the signal. In short, it runs like this:
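Human primary bronchial epithelial cells in the BE3C system were exposed to chemicals for 24 h, after which HLA-DR levels were quantified by ELISA. Activity was fitted bidirectionally, gain or loss of signal, against DMSO as negative control and baseline.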

Assay [20] addresses human Vitamin D Receptor (VDR), VDR (gene 7421) (UniProt P11473). The experiment in a line: ATG_VDR_TRANS: Attagene TRANS-FACTORIAL HepG2 Assay for human Vitamin D Receptor (VDR) (AID 2283022; active = hit-call score of the fitted dose curve at least 0.9, where 1 is the maximum). In short, it runs like this:
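Transactivation by an exogenous VDR-Gal4 chimera in transiently transfected HepG2 cells was measured as reporter transcript level 24 hours after chemical treatment. RT-PCR products were analysed by capillary electrophoresis and fitted in the positive direction relative to DMSO.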

Sequence of E-selectin (Homo sapiens) (P16581 whole entry, looked up): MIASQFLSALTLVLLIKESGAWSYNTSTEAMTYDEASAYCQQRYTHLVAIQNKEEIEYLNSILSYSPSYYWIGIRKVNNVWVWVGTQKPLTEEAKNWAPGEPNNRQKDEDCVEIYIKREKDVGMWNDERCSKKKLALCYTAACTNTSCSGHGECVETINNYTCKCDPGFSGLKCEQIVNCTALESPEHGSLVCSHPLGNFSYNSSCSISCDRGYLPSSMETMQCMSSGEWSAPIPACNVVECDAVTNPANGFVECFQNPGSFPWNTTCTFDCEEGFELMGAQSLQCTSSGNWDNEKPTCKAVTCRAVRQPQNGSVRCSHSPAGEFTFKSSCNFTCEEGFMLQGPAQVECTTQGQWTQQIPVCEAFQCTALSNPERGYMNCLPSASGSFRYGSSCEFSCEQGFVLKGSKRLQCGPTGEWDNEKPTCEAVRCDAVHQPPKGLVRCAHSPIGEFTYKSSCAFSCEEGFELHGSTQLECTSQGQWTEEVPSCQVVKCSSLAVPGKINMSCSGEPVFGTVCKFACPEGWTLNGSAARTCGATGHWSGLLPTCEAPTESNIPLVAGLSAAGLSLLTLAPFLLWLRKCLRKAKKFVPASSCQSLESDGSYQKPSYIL
Sequence of human Vitamin D Receptor (VDR), VDR (gene 7421) (P11473 whole entry, looked up, the tested form may be a part): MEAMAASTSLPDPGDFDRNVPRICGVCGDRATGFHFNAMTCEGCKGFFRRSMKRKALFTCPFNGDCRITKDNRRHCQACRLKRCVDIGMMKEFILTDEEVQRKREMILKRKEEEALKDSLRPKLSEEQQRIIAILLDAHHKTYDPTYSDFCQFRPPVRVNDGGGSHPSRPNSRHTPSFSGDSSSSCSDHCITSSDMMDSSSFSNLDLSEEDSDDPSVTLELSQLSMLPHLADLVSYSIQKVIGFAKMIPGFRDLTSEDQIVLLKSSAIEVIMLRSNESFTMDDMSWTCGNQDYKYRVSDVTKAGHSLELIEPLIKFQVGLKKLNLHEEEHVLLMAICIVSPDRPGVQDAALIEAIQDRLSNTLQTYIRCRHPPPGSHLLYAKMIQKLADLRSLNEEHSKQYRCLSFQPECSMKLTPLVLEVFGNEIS
Sequence of human Thyroid Receptor alpha (THRa1), THRA (gene 7067) (P10827 whole entry, looked up, the tested form may be a part): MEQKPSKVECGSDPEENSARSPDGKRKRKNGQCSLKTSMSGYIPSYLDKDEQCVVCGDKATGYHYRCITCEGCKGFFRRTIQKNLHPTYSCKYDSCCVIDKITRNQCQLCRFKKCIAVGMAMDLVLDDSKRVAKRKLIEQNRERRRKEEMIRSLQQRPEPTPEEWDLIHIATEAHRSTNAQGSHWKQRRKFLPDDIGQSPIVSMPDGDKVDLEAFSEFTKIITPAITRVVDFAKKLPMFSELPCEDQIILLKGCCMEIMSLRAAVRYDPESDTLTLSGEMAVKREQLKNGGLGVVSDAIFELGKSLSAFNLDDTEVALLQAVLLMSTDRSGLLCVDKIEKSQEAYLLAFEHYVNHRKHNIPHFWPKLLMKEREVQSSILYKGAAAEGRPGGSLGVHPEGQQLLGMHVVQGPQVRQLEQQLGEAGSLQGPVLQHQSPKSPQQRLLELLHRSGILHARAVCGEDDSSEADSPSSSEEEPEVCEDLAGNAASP

For `O=Nc1ccc(O)cc1`, the call in [1], in assay [2], in assay [3], in [4], in [5] and in [6] was inactive. In addition, the result in assay [7], in assay [8], in assay [9], in assay [10], in assay [11] and in assay [12] was inactive. For the same compound, the result in [13], in [14], in assay [15], in assay [16], in assay [17] and in assay [18] was inactive. In [19], the result was inactive.
As for `CC(C)CC(O)Cc1ccccc1` (stereo not given), the compound was called inactive in [1] and in assay [2].
Consider `Cc1ccc(C(C)(C)C)cc1`, for which the compound was called inactive in assay [1] and in [2].
As for `[Cl][Nd]([Cl])[Cl]`, the compound was called inactive in [1] and in assay [2].
`CNC(=S)NN`: the result in assay [1] and in assay [2] was inactive.
The term AC50 denotes the concentration giving half of the maximal activity seen. Regarding `O=C(c1ccc(O)cc1)c1ccc(O)cc1O`, the compound was classed as inactive in assay [1], in assay [2], in assay [3], in assay [4], in assay [5] and in [6]. The result in assay [7], in assay [8], in [9], in assay [10], in assay [11] and in assay [13] was inactive. In addition, the result in assay [14], in [15], in [16], in assay [17], in assay [18] and in [19] was inactive. The half-maximal activity concentration (AC50) is 12.9 µM (active) in assay [11], 9.72 µM (active) in assay [17] and 20 µM (active) in assay [19].
For the compound `C=CC(=O)NC(C)(C)CS(=O)(=O)O`, the outcome in assay [1] and in [2] was inactive.
Take `CC1=Nc2ccc3ccccc3c2C1(C)C`: the compound was classed as inactive in [1], in [2] and in assay [20].
Regarding `C=CCOCC(O)CCl` (stereo not given), the compound was classed as inactive in assay [1], in assay [2], in [3], in assay [4], in assay [5] and in [6]. Further, the result in [7], in [8], in [9], in [20], in assay [10] and in assay [11] was inactive. For the same compound, the outcome in assay [12], in assay [13], in [14], in assay [15], in assay [16] and in [17] was inactive. Further, the result in [18] and in assay [19] was inactive.
On to `CC(C)(C)c1ccc(-c2ccc(C(C)(C)C)cc2)cc1`, for which the compound was classed as inactive in [1] and in [2].
Regarding `C=CCOc1c(Br)cc(Br)cc1Br`, the AC50 is 6.51 µM (active) in assay [1]; 20 µM (active) in [3]; 20 µM (active) in [4]; 20 µM (active) in assay [5]; 20 µM (active) in [6]; 24.8 µM (active) in assay [7]. The AC50 in assay [10] is 29.3 µM (active); in assay [11], 3.97 µM (active); in [12], 14.1 µM (active); in [13], 20 µM (active); in assay [15], 31.4 µM (active); in assay [16], 3.97 µM (active). Besides, the values for the AC50 in assay [17] and in [19] were 31 µM (active) and 29 µM (active), respectively. Besides, the compound was classed as inactive in assay [2], in [8], in assay [9], in assay [20], in [14] and in [18].
